Rows were chosen to be rich in hits. Some 5.7% of all compounds tested hit in one or more screens of this group.
AHR activator = activators of human aryl hydrocarbon receptor. 320,000 compounds, 2.5% hits. P35869. AHR-responsive luciferase reporter cells, luminescence. activation, % at 5 µM; in the data active = activation above about 47%;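 note: 0% = vehicle wells and 100% = reference agonist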
Target sequence (P35869 whole entry, looked up): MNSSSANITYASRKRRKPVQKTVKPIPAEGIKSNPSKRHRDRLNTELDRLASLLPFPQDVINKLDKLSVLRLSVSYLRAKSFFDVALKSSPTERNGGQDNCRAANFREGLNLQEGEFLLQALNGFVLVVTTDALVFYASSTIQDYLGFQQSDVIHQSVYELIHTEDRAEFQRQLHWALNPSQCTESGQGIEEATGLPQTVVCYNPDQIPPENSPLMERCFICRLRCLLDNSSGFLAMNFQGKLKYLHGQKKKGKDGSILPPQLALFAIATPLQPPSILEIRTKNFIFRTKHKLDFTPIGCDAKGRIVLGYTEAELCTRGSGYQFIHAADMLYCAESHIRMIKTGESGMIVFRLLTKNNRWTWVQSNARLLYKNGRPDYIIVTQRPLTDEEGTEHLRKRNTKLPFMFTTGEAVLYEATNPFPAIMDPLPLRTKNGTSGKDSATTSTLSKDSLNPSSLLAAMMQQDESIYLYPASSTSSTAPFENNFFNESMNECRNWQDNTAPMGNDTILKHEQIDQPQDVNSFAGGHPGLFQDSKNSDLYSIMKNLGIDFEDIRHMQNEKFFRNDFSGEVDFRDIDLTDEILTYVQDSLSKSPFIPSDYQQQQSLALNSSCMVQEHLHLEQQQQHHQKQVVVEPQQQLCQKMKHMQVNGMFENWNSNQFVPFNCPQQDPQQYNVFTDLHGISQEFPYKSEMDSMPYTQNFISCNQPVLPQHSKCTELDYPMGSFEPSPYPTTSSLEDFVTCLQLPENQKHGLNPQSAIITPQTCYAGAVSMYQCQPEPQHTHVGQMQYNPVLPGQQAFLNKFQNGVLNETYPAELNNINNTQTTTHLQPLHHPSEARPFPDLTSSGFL
DAX1 inh-1 = inhibitors of human orphan nuclear receptor DAX1 (NR0B1); inhibition, % at 6.75 µM; P51843; HEK293 Gal4-DAX1 luciferase reporter, luminescence; 340,000 compounds, 0.99% hits;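 active = inhibition above the mean over all tested compounds plus 3 SD, cut at about 4.2% in these data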;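 note: 0% = DAX1-transfected cells with DMSO and 100% = empty-vector control cells with DMSO; inhibition shows as a rise in luminescence from relieved DAX1 repression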
ssDAF-12 act = activates DAF-12 receptor from parasite S. stercoralis; HEK293 ssDAF-12/GRIP1 lit1-tk-luc reporter, luminescence; % of 3 µM dafachronic acid response; activation, % at 6.8 µM; 370,000 compounds, 1% hits; AID 652126;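 active = activation above the mean over all tested compounds plus 3 SD, cut at about 0.9% in these data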;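 note: 0% = DMSO-only wells and 100% = 3 µM delta7-dafachronic acid wells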
hgDAF12 agonist = agonists of H. glycines DAF-12 nuclear receptor; HEK293 GAL4-hgDAF12 UAS-luciferase reporter, agonist luminescence; normalized to butyrate control; activation, % at 6.8 µM; 370,000 compounds, 1.8% hits;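 active = activation above a cutoff set at the mean of all screened compounds plus 3 SD, cut at about 10% in these data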;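 note: 0% = DMSO wells and 100% = sodium butyrate wells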
hcDAF-12 act = activates DAF-12 receptor from parasite H. contortus; HEK293 hcDAF-12 lit1-tk-luc reporter, luminescence; 0% DMSO, 100% Δ7-dafachronic acid; activation, % at 6.8 µM; 370,000 compounds, 1.4% hits;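 active = activation above the mean of all tested compounds plus 3 SD, cut at about 5.5% in these data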;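 note: 100% = response to 3 µM Δ7-dafachronic acid high control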
DAX1 inh-2 = DAX1 (NR0B1) inhibition, primary screen | 370,000 compounds, 1.1% hits | HEK293T StAR-luciferase reporter, SF-1/DAX-1 repression relief | inhibition, % at 6.8 µM;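 active = inhibition above the mean over all tested compounds plus 3 SD, cut at about 3.6% in these data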;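 note: 0% = DAX-1 cells with DMSO and 100% = cells lacking DAX-1 with DMSO; higher inhibition means more luminescence from relief of DAX-1 repression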
The depositor's hits bear a star; · = no result given.

SMILES | AHR activator | DAX1 inh-1 | ssDAF-12 act | hgDAF12 agonist | hcDAF-12 act | DAX1 inh-2
CCCCn1c(=N)n(CC(=O)c2ccc(Br)s2)c2ccccc21 | 52.2* | -0.8 | -1.5 | -0.5 | -1.0 | -0.6
COc1ccc2nc3cc(Cl)ccc3c(Nc3cc(C(C)C)c(O)cc3C)c2c1 | -2.2 | -1.2 | -1.1 | 0.2 | -2.4 | -0.5
CCCNC(=S)Nc1cc2oc3ccccc3c2cc1OC | 52.6* | -0.2 | -0.6 | 0.3 | 0.3 | 2.0
CCOc1ccccc1NC(=O)/C=C/c1ccccc1[N+](=O)[O-] | 62.8* | 0.6 | -0.9 | 0.1 | -1.4 | 0.0
CCS(=O)(=O)c1ccc2oc(Nc3cccc(OC)c3)nc2c1 | 20.9 | -1.6 | -0.4 | 4.8 | 0.7 | -1.2
O=C(Nc1cccc(Cl)c1)c1nc[nH]c1C(=O)NCCCNC(=O)c1[nH]cnc1C(=O)Nc1cccc(Cl)c1 | 34.1 | 0.4 | -0.7 | 2.4 | 0.1 | 0.0
COc1cccc2sc3cc(NCc4ccc5c(c4)OCO5)ccc3c(=O)c12 | 76.2* | 1.1 | -1.1 | 3.0 | 1.6 | 1.1
Cn1nc(C(=O)OCC(=O)Nc2ccccc2[N+](=O)[O-])c2ccccc2c1=O | 13.2 | -0.1 | 1.0* | 0.0 | 2.2 | -0.3
CCOC(=O)c1cc2c(=O)c3ccccc3oc2nc1C | 3.7 | 1.6 | -0.8 | 10.6* | 2.7 | 1.4
CN(C)c1ccc(C2C3CCCc4ccccc4C3=NN2C)cc1 (centres undefined) | 60.6* | 3.0 | -0.5 | 2.1 | 1.9 | 0.6
CCn1ccnc1CN(C)Cc1c(C(=O)N2C[C@@H](C)O[C@@H](C)C2)nc2ccc(Cl)cn12 | · | -0.1 | -0.5 | -1.0 | 0.1 | -1.8
Cc1cccc(OCC(=O)Nc2nonc2NC(=O)COc2cccc(C)c2)c1 | 10.2 | -0.3 | -1.0 | 0.2 | -0.8 | 0.4
CCOc1ccccc1-c1nc(C(N)=O)c2[nH]c(=O)n(-c3cccc(C)c3)c2n1 | 63.9* | -0.4 | -0.9 | 2.0 | -1.1 | -0.4
C/C(=N\NC(=O)c1cc(O)cc(O)c1)c1ccc(NC(=O)Cc2ccccc2)cc1 | 3.8 | 3.2 | 0.3 | 8.6 | 2.5 | 3.4
Cc1ccc(NC(=O)c2cc(N3CCOCC3)nc3ccccc23)cc1 | 58.1* | 0.3 | 0.0 | 0.1 | 5.3 | -0.4
COC(=O)[C@@H]1C[C@H]2CC[C@H](O)C[C@H]2N1Cc1ccc(C(F)(F)F)cc1 | 3.9 | 2.0 | -1.2 | 0.6 | -1.3 | -0.2
Cc1snc(S(=O)(=O)/C(C#N)=N/Nc2cccc(C(F)(F)F)c2)c1C#N | 98.2* | -0.6 | · | · | · | ·
COc1ccccc1NC(=O)NC(N)=O | 2.5 | 4.3* | -1.3 | 3.0 | -1.1 | -0.2
Cc1ccccc1N(C(=O)CNC(=O)c1ccco1)C(C(=O)NC1CCCC1)c1ccncc1 (centres undefined) | 3.6 | -1.6 | -1.1 | 1.1 | -1.9 | 0.1
O=c1c2cc3cc(Cl)ccc3nc2ncn1CCc1c[nH]c2ccccc12 | · | · | 1.5* | 4.6 | 5.5 | 0.6
O=C(CSc1nnc(-c2ccncc2)n1Cc1ccco1)Nc1ccccc1F | -1.0 | 6.2* | -1.7 | -2.0 | -1.9 | -0.6
CSc1ccccc1NC(=O)c1cc(-c2ccc3c(c2)OCO3)on1 | 2.9 | 1.5 | -0.3 | 3.7 | 1.3 | 0.4
O=C(N/N=C/c1ccc(N2CCOCC2)cc1)c1ccc(NS(=O)(=O)c2cccs2)cc1 | 12.2 | 1.8 | -1.7 | 3.9 | -2.0 | 0.7
COc1cc(CNCCNC(=O)c2nonc2N)ccc1OCc1ccc(Cl)cc1 | 3.7 | -0.1 | -1.5 | -2.1 | -1.6 | -1.0
CC(OC(=O)c1cccnc1Cl)C(=O)Nc1ccc(S(N)(=O)=O)cc1 (centres undefined) | -0.9 | 6.2* | -2.1 | 0.9 | -0.6 | -0.3
SMILES | AHR activator | DAX1 inh-1 | ssDAF-12 act | hgDAF12 agonist | hcDAF-12 act | DAX1 inh-2
O=[N+]([O-])c1ccc(NN=Cc2ccc(O)cc2)nc1 | · | 6.0* | -0.8 | 12.7* | 4.2 | 1.5
C#CCN1C(=O)[C@]2(OCCC=C[C@H]2C)c2cc(OC)ccc21 | · | · | 0.1 | 4.8 | -3.0 | -0.5
CCCCN1C(=O)C2(NNc3ccccc3O2)c2ccccc21 (centres undefined) | 69.0* | -0.1 | -0.5 | 2.0 | 2.3 | -0.1
COc1ccc(NC(=O)CCCn2nc(C)c3c(C)n(-c4ccccc4)nc3c2=O)cc1 | 0.6 | -0.5 | -1.5 | 0.0 | 0.4 | 0.3
CCC(C)n1c(=S)[nH]c2c(sc3ccc([N+](=O)[O-])cc32)c1=O (centres undefined) | 8.5 | 0.2 | 3.4* | 0.1 | -1.2 | -0.5
CCn1c(SCC(=O)Nc2nc(C)c(C)s2)nc2cccnc21 | 52.4* | -0.6 | -0.5 | -1.7 | -2.5 | -1.4
COc1ccc(/C=N/NC(=O)c2cccnc2)c(C(=O)O)c1OC | 8.9 | 0.6 | -1.5 | -0.4 | 0.4 | 0.5
Cc1c(NC(=O)COc2ncnc3ccccc23)c(=O)n(-c2ccccc2)n1C | 2.8 | -0.5 | -1.2 | -1.5 | -0.2 | -0.3
O=C(Nc1nc(-c2ccccc2)c(C(=O)c2ccccc2)s1)c1ccc(S(=O)(=O)N2CCCCC2)cc1 | 0.3 | -0.5 | -0.1 | 1.9 | 6.5* | 0.2
COCCNC(=S)N=Nc1c(O)[nH]c2ccc([N+](=O)[O-])cc12 | 12.1 | 0.3 | -1.5 | 1.2 | 0.1 | -0.5
Cc1cc(C)n(S(=O)(=O)c2ccc3oc(=O)ccc3c2)n1 | 0.6 | -0.3 | 0.5 | 9.1 | 4.4 | 0.6
Cc1[nH]nc(-c2ccc(O)cc2O)c1-c1nc2ccccc2s1 | 73.5* | 0.1 | -0.3 | 1.2 | 0.9 | 0.7
O=C(COc1ccccc1)Nc1nc2cc3c(cc2s1)OCCO3 | 31.8 | 1.3 | 0.1 | 2.4 | 4.1 | 2.0
CCN(CC)CC(=O)Nc1ccc(-c2ccc(NC(=O)CN(CC)CC)c(OC)c2)cc1OC | -0.1 | -1.5 | -1.6 | 0.9 | -1.1 | -0.4
COc1cc(OC)cc(C(=O)NNC(=O)CN2C(=O)NC(C)(c3ccc(C)cc3)C2=O)c1 (centres undefined) | -0.2 | 4.4* | -1.2 | 0.7 | -1.4 | -0.3
CCC(C(=O)O)n1c2ccccc2c2cn[nH]c(=O)c21 (centres undefined) | 16.8 | -0.9 | 1.0* | 0.7 | 5.3 | 0.1
Cc1ccc(-n2c(C)cc(C(=O)CSc3nnnn3C)c2C)cc1 | 6.7 | -0.4 | 0.4 | 11.6* | 4.9 | 1.1
CCN1CCN(C(=O)c2c(-c3c(Cl)cccc3Cl)noc2C)CC1 | 2.3 | 0.6 | -1.0 | -1.6 | -3.1 | -0.1
COc1cccc(NC(=S)NC(=O)c2cncc(Br)c2)c1 | 23.8 | 4.5* | -0.8 | 3.9 | 1.2 | -0.1
COc1ccc(C(=O)NC(=S)Nc2ccc(N3CCOCC3)c(Cl)c2)cc1[N+](=O)[O-] | 5.8 | -1.6 | -2.2 | -2.4 | -3.2 | -1.4
N#Cc1c(SCC(=O)OCc2ccccc2)nsc1SCC(=O)OCc1ccccc1 | 5.1 | 0.7 | -1.4 | -0.7 | -0.6 | -0.2
CCOC(OCC)c1cc2ccccc2cn1 | 5.1 | -0.1 | 2.2* | 3.4 | 2.1 | 0.5
O=C(Nc1ccc2c(c1)OCO2)c1cc2nc(C3CC3)cc(C(F)(F)F)n2n1 | · | 0.8 | · | · | · | ·
COc1ccc(/C=N/NC(=O)c2cccc(Br)c2)cc1CSc1ccccn1 | 56.0* | 1.2 | -0.9 | 4.1 | 2.6 | -0.3

Screening data (PubChem BioAssay)
